Among the test systems are HCT-15 colon; HT29 colon; SNB-75 CNS; U251 CNS; PC-3 prostate; SK-MEL-5 melanoma; UACC-62 melanoma; LOX IMVI melanoma; SK-MEL-28 melanoma; SK-MEL-2 melanoma; EKVX NSCLC; SN12C renal; UO-31 renal; TK-10 renal; ACHN renal; CAKI-1 renal; A498 renal; CCRF-CEM leukemia; MOLT-4 leukemia; SNB-19 CNS.
Common to all, as to test: NCI-60 one-dose screen, 48 h (100 = growth as untreated, 0 = no growth, -100 = all killed)
Conditions in all cases: 10 µM unless noted

About 83,000 compounds went through this panel and 20% of them were active in at least one assay; those are over-represented in the sample as a whole.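 Values shown are percent growth following 48 h exposure of cells in 96-well plates to a single concentration of compound; below 10 was considered active.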 Unmarked numbers belong to inactive results. Calls of active or inactive are those of the source.

Take `COc1ccc(-c2cn3c(-c4ccc(OC)cc4)cnc3c(Oc3ccc4c(C)cc(=O)oc4c3)n2)cc1`: the growth in the experiment on HCT-15 colon was 63.4%; with HT29 colon, 25.4%; in the experiment with SNB-75 CNS, 14.3%; with U251 CNS, 22.6%; in the experiment with PC-3 prostate, 17.7%; in the experiment on SK-MEL-5 melanoma, 28.6%. Moreover, the growth with UACC-62 melanoma was 50.1%; in the experiment on LOX IMVI melanoma it was 8.02% (active); with SK-MEL-28 melanoma, -17.4% (active); in the experiment with SK-MEL-2 melanoma, 49.4%; in the experiment on EKVX NSCLC it was 50.2%; with SN12C renal, 24.5%. Also, the growth with UO-31 renal is 75%; in the experiment on TK-10 renal, 35.7%; in the experiment on ACHN renal, 58.1%; in the experiment on CAKI-1 renal, 71.7%; in the experiment on A498 renal, 52.4%; in the experiment with CCRF-CEM leukemia, 93.2%.
Consider `Cn1c2ccccc2c2c3c(c4c5ccccc5[nH]c4c21)C(=O)N(N)C3=O`, for which the growth is 68.2% in the experiment with HCT-15 colon; 60.3% in the experiment with HT29 colon; 63.9% with SNB-75 CNS; 37.3% with U251 CNS; 59.6% in the experiment with PC-3 prostate; 31% with SK-MEL-5 melanoma. Further, the growth is 22.6% in the experiment on UACC-62 melanoma; 23.4% with LOX IMVI melanoma; 66.5% in the experiment on SK-MEL-28 melanoma; 99.7% with SK-MEL-2 melanoma; 77.3% with EKVX NSCLC; 52.2% with SN12C renal. For the same compound, the growth in the experiment on UO-31 renal is 34.8%; in the experiment with TK-10 renal, 82.5%; in the experiment with ACHN renal, 14.2%; in the experiment with CAKI-1 renal it was 30.7%; in the experiment on A498 renal, 60%; in the experiment with CCRF-CEM leukemia it was 26.4%. Also, the growth in the experiment on MOLT-4 leukemia is 21.1%.
Regarding `CC1CN(C(C)C)C(=S)N(c2ccccc2)C1=O` (stereo unspecified), the growth in the experiment on HCT-15 colon was 104%; in the experiment on HT29 colon it was 104%; with SNB-75 CNS, 119%; in the experiment on U251 CNS, 99.9%; with PC-3 prostate, 105%; with SK-MEL-5 melanoma it was 98.1%. The growth in the experiment on UACC-62 melanoma was 94.4%; with LOX IMVI melanoma, 93.4%; with SK-MEL-28 melanoma, 122%; in the experiment with SK-MEL-2 melanoma, 98.5%; with EKVX NSCLC it was 88.6%; with SN12C renal it was 101%. The growth is 84.6% in the experiment on UO-31 renal; 112% with TK-10 renal; 100% in the experiment with ACHN renal; 68.9% in the experiment on CAKI-1 renal; 101% with A498 renal; 90.6% in the experiment on CCRF-CEM leukemia. Also, in the experiment on MOLT-4 leukemia, the growth was 90%.
`CC1(C)CC(C(=O)OCCCCCCCCCCC[P+](c2ccccc2)(c2ccccc2)c2ccccc2)C(C)(C)N1O` (stereo unspecified): the growth in the experiment on HCT-15 colon is 88.5%; in the experiment with HT29 colon it was -33.9% (active); in the experiment on SNB-75 CNS it was -57.9% (active); with U251 CNS, 110%; in the experiment on PC-3 prostate it was -70.1% (active); in the experiment with SK-MEL-5 melanoma, -97.6% (active). Also, the growth in the experiment with UACC-62 melanoma was -69.3% (active); in the experiment on LOX IMVI melanoma, 117%; in the experiment on SK-MEL-28 melanoma, -95.2% (active); with SK-MEL-2 melanoma it was -45.8% (active); with EKVX NSCLC it was -32.6% (active); with SN12C renal it was -36% (active). Also, the growth with UO-31 renal is -74.4% (active); in the experiment on TK-10 renal, -72.1% (active); in the experiment on ACHN renal, 109%; in the experiment on CAKI-1 renal, -57.9% (active); in the experiment with A498 renal, -94.8% (active); in the experiment with CCRF-CEM leukemia it was -32.8% (active). In the experiment with MOLT-4 leukemia, the growth was -56.9% (active).
As to `COc1ccc2nc(NC(=O)c3cccnc3Nc3cc(OC)c(OC)c(OC)c3)sc2c1`, the growth with HCT-15 colon was 56.3%; in the experiment with HT29 colon, 11.9%; with SNB-75 CNS, 14.1%; with SNB-19 CNS it was 26.4%; in the experiment with SK-MEL-5 melanoma, 15.5%; in the experiment on UACC-62 melanoma, 57.2%. For the same compound, the growth in the experiment on LOX IMVI melanoma is 37.1%; with SK-MEL-28 melanoma it was 24.1%; in the experiment with SK-MEL-2 melanoma it was 48%; in the experiment on SN12C renal, 18.5%; with ACHN renal it was 58%; with CAKI-1 renal it was 5.14% (active). The growth with A498 renal was -64.4% (active); with CCRF-CEM leukemia it was 48.6%; in the experiment with MOLT-4 leukemia, 56.7%.
Take `CN1CCCCC1CCN1c2ccccc2Sc2ccc(Cl)cc21` (stereo unspecified): the growth is 49.3% in the experiment on HCT-15 colon; 31.4% with HT29 colon; 7.16% (active) with SNB-75 CNS; 97% in the experiment with SNB-19 CNS; 59.5% in the experiment on PC-3 prostate; 55.7% in the experiment with SK-MEL-5 melanoma. Further, the growth is 77.9% in the experiment with UACC-62 melanoma; 75% in the experiment with SK-MEL-28 melanoma; 71.2% with SK-MEL-2 melanoma; 71.8% in the experiment on SN12C renal; 69.3% in the experiment with TK-10 renal; 58.2% in the experiment with ACHN renal. The growth with CAKI-1 renal was 59.9%; in the experiment with A498 renal it was 74.9%; in the experiment with CCRF-CEM leukemia, 39.3%; with MOLT-4 leukemia it was 41%.
With `Cc1ccc2c(c1)O/C(=C\c1cccc(OCC(=O)c3ccccc3)c1)C2=O`, the growth was 69.8% in the experiment with HCT-15 colon; 118% in the experiment on HT29 colon; 93.4% in the experiment with SNB-75 CNS; 96.5% in the experiment with U251 CNS; 358% in the experiment with PC-3 prostate; 87.3% in the experiment with SK-MEL-5 melanoma. Also, the growth in the experiment on UACC-62 melanoma was 66.1%; in the experiment with LOX IMVI melanoma, 101%; with SK-MEL-28 melanoma it was 110%; in the experiment with SK-MEL-2 melanoma it was 70%; in the experiment with EKVX NSCLC, 95.5%; in the experiment with SN12C renal, 107%. In addition, the growth with UO-31 renal is 78.4%; in the experiment on TK-10 renal, 133%; in the experiment on ACHN renal, 103%; in the experiment on CAKI-1 renal, 85.1%; with A498 renal, 106%; in the experiment on CCRF-CEM leukemia, 129%. In the experiment on MOLT-4 leukemia, the growth is -34.3% (active).
Turning to `CC1=N/C(=C\c2cccc(Br)c2)C(=O)O1`, the growth in the experiment on HCT-15 colon is 104%; in the experiment with HT29 colon, 108%; in the experiment with SNB-75 CNS, 97.7%; with SNB-19 CNS, 105%; in the experiment on PC-3 prostate, 101%; with SK-MEL-5 melanoma it was 100%. The growth was 104% in the experiment on UACC-62 melanoma; 114% in the experiment with SK-MEL-28 melanoma; 109% in the experiment on SK-MEL-2 melanoma; 99.5% in the experiment on EKVX NSCLC; 98.2% with SN12C renal; 90.1% in the experiment with UO-31 renal. Besides, the growth in the experiment on TK-10 renal was 101%; in the experiment on ACHN renal, 109%; with CAKI-1 renal it was 100%; with A498 renal it was 119%; in the experiment on CCRF-CEM leukemia, 107%.
For the compound `c1ccc(CSc2ncnc3nc[nH]c23)nc1`, the growth is 103% in the experiment on HCT-15 colon; 112% in the experiment with HT29 colon; 97.2% in the experiment on SNB-75 CNS; 113% with U251 CNS; 112% in the experiment with PC-3 prostate; 100% in the experiment with SK-MEL-5 melanoma. Further, the growth with UACC-62 melanoma was 88.4%; with LOX IMVI melanoma, 106%; with SK-MEL-28 melanoma, 128%; with SK-MEL-2 melanoma, 112%; with EKVX NSCLC it was 99.6%; in the experiment on SN12C renal it was 98.6%. Further, the growth in the experiment with UO-31 renal was 96.4%; in the experiment with TK-10 renal, 101%; in the experiment on ACHN renal, 105%; with CAKI-1 renal it was 57%; with A498 renal, 102%; in the experiment on CCRF-CEM leukemia it was 102%. In addition, the growth with MOLT-4 leukemia is 97.7%.

The record behind these values is PubChem BioAssay (NCI).
